From PubChem BioAssay (NCATS)
Inconclusive results are not listed. The source made the active and inactive calls. Unless noted, calls come from the whole dose curve; as a rule, active = well fitted inhibition curve with a large enough effect; inconclusive = small, poorly fitted or top-dose-only effect; inactive = no such curve, though single readings can be large or run the other way.

Tests used:
[1] = High-throughput drug toxicity screening in the BPDCN cell line Gen2.2 (AID 1224824; call rule not given here;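 note: cells exposed to compounds for 48 h before reading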); conditions: Gen2.2 BPDCN cells; at 45.8 µM (top of the series)
How it was run: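 CellTiter-Glo luminescence read after 48 h compound exposure at 37 C defines viability; percent activity set with DMSO as 100% and bortezomib (9.2 uM final) as 0%. 500 exponentially growing cells per well, RPMI plus 10% FBS.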

[2] = High-throughput drug toxicity screening in the BPDCN cell line Cal-1 (AID 1224825; call rule not given here); conditions: Cal-1 BPDCN cell viability, qHTS; at 45.8 µM (top of the series)
How it was run: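 500 Cal-1 cells/well, RPMI + glutamine + 10% FBS (phenol red-free); cpd added by pin tool; 48 h, 37C, 5% CO2; CTG 15 min RT, lumi read. Normalised: DMSO 100%, bortezomib 9.2 uM 0%.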

[3] = qHTS assay for measurement of the activity of small molecule inhibitors on Zika virus induced Caspase-3 activity in human iPSC derived neural progenitor cells (hNPCs) (AID 1224857); conditions: hNPCs ZIKV-induced caspase-3/7, Caspase-Glo luminescence, 6 h; series mostly up to 45.7 µM; note: nearly all actives have a fitted effect of over 65% in size; note: potency is the fitted concentration of half-maximal effect
How it was run: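 Cells were plated at 350 per well and grown 16 to 20 hours. Compound pretreatment lasted one hour, after which ZIKV (2 FFU/cell) was added for 6 hours. Percent inhibition was normalized between uninfected and infected controls.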

[4] = qHTS assay for measurement of the activity of small molecule inhibitors on Zika virus induced Caspase-3 activity in human astrocytoma cells (AID 1224859); conditions: SNB-19 ZIKV-induced caspase-3/7, luminescence, 6 h; series mostly up to 45.7 µM; note: potency is the fitted concentration of half-maximal effect
How it was run: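 Percent inhibition of virus-induced caspase-3/7 signal is calculated against uninfected and ZIKV-infected control cells. Cells are SNB-19, infected at 2 FFU/cell for 6 h after 1 h compound exposure.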

[5] = qHTS Screen of the MIPE 4.0 Collection Against Ewings Sarcoma (RDES) (AID 1259252); conditions: RD-ES Ewing sarcoma viability, CellTiter-Glo, 48 h; series mostly up to 45.8 µM; note: nearly all actives have a fitted effect of over 35% in size; note: potency is the fitted concentration of half-maximal effect
How it was run: (§1)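 Cells plated in serum-containing RPMI (5% FBS) and treated with compound dilutions for 48 h. Readout luminescent viability; normalization relied on vehicle (no inhibition) and media-only columns (full inhibition).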

[6] = qHTS Screen of the MIPE 4.0 Collection Against Ewings Sarcoma (TC71) (AID 1259253); conditions: TC71 Ewing sarcoma viability, CellTiter-Glo, 48 h; series mostly up to 45.8 µM; note: nearly all actives have a fitted effect of over 40% in size; note: potency is the fitted concentration of half-maximal effect
How it was run: as §1

[7] = qHTS Screen of the MIPE 4.0 Collection Against Ewings Sarcoma (EW8) (AID 1259255); conditions: EW8 Ewing sarcoma viability, CellTiter-Glo, 48 h; series mostly up to 45.8 µM; note: nearly all actives have a fitted effect of over 35% in size; note: potency is the fitted concentration of half-maximal effect;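 for viability: 100% = DMSO-treated cells and 0% = medium-only wells without cells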
How it was run: as §1

[8] = qHTS Screen of the MIPE 4.0 Collection Against Ewings Sarcoma (TC32) (AID 1259256); conditions: TC32 Ewing sarcoma viability, CellTiter-Glo, 48 h; series mostly up to 45.8 µM; note: nearly all actives have a fitted effect of over 45% in size; note: potency is the fitted concentration of half-maximal effect
How it was run: as §1

Row | Structure (SMILES) | cell viability, % of control (lower = more cytotoxic) [1] [%] | viability (% of control) [2] [%] | Potency [3] | Potency [4] | Potency [5] | Potency [6] | Potency [7] | Potency [8]
1 | C1=C2CCCN[C@H]2[C@@H]2C[C@H]1[C@@H]1CCCCN1C2 | 131 | 105 | inactive | inactive | inactive | inactive | inactive | inactive
2 | COC[C@H]1OC(=O)c2coc3c2[C@@]1(C)C1=C(C3=O)[C@@H]2CC[C@H](O)[C@@]2(C)C[C@@H]1OC(C)=O | 5.55 | 9.36 | inactive | inactive | 5.9 µM (active) | 13.2 µM (active) | 6.62 µM (active) | 2.09 µM (active)
3 | C=CCON=C(C[C@H]1O[C@@H]2O[C@]3(C)CC[C@@H]4[C@H](C)CC[C@@H]([C@H]1C)[C@@]24OO3)[C@H]1O[C@@H]2O[C@]3(C)CC[C@H]4[C@H](C)CC[C@@H]([C@@H]1C)[C@@]24OO3 | 19.7 | 23.2 | inactive | inactive | 0.469 µM (active) |  | 0.296 µM (active) | 
4 | C[C@H]1CCCC=CC2C[C@H](O)C[C@@H]2[C@H](O)C=CC(=O)O1 (some centres not stated) | 4.51 | 4 | inactive | inactive | inactive | inactive | inactive | inactive
5 | CCNC(=O)C[C@@H]1N=C(c2ccc(Cl)cc2)c2cc(OC)ccc2-n2c(C)nnc21 | 12.3 | 7.23 | inactive | inactive | 3.32 µM (active) | 2.96 µM (active) | 7.43 µM (active) | 3.72 µM (active)
6 | CC=C(C)C(=O)O[C@H]1C(C)=C2[C@@H]3OC(=O)[C@@](C)(O)[C@@]3(O)[C@@H](OC(=O)CCC)C[C@](C)(OC(C)=O)[C@@H]2[C@@H]1OC(=O)CCCCCCC | 12.1 | 2.54 | inactive | inactive | 0.148 µM (active) | 0.0526 µM (active) | 0.0935 µM (active) | 0.0418 µM (active)
7 | C#CC1(O)CCC2C3CCC4=CC(=O)CCC4(C)C3CCC21C (configuration not stated) | 168 | 100 | inactive | inactive | inactive | inactive | inactive | inactive
8 | COc1cc2cc(c1Cl)N(C)C(=O)C[C@H](OC(=O)C(C)C)[C@]1(C)O[C@H]1[C@H](C)[C@@H]1C[C@@](O)(NC(=O)O1)[C@H](OC)C=CC=C(C)C2 | 10.1 | 4.31 | inactive | inactive | inactive | inactive | inactive | inactive
9 | CC(C)N[C@@H]1CCn2c(=O)[nH]c3cccc(c32)[C@@H]1O | 22.6 | 7.1 | 16.6 µM (active) | inactive | 1.18 µM (active) | 8.33 µM (active) | 7.43 µM (active) | 8.33 µM (active)
10 | CC(C)[C@]12O[C@@H]1[C@@H]1O[C@]13[C@]1(O[C@H]1C[C@@H]1C4=C(CC[C@@]13C)C(=O)OC4)[C@H]2O | 4.5 | 2.1 | inactive | inactive | inactive | inactive | inactive | inactive
11 | C=C1C[C@H]2[C@H]3CCC(=O)[C@@]3(C)CC[C@@H]2[C@@]2(C)C=CC(=O)C=C12 | 12.4 | 32.6 | inactive | inactive |  |  |  | 
12 | CC(C)(O)C(=O)Nc1ccc([N+](=O)[O-])c(C(F)(F)F)c1 | 21 | 14.7 | inactive | inactive | 14.8 µM (active) | 23.5 µM (active) |  | 23.5 µM (active)
13 | CCC(=O)OC1CCC2C3CCC4=CC(=O)CC[C@@]4(C)C3CC[C@]12C (some centres not stated) | 223 | 105 | inactive | inactive | inactive | inactive | inactive | inactive
14 | C[C@@H]1CC[C@H]2[C@@H](C)C(=O)O[C@@H]3O[C@@]4(C)CC[C@H]1[C@]32OO4 | 95.1 | 98.1 | inactive | inactive | 18.7 µM (active) | 3.72 µM (active) |  | 
15 | O=c1cccc2n1CC1CNC[C@H]2C1 | 51.5 | 13.3 | inactive | inactive | inactive | inactive | inactive | 
16 | CC(=O)N(C)c1cccc(-c2ccnc3c(C(=O)c4cccs4)cnn23)c1 | 111 | 72.5 | inactive | inactive |  |  |  | 
17 | COc1ccc2c(c1)CN(C)CC2c1ccc(Cl)c(Cl)c1 (configuration not stated) | 41 | 12.2 | inactive | inactive |  |  |  | 
18 | Cc1ccccc1-n1c(Cn2cnc3c(N)ncnc32)nc2cccc(C)c2c1=O | 68.3 | 9.3 | inactive | inactive | 1.18 µM (active) | 1.87 µM (active) | 5.26 µM (active) | 0.833 µM (active)
19 | CC(C)(C)[C@]1(O)C[C@@H]2OC(=O)C[C@@]23C(=O)O[C@@H]2OC(=O)[C@H](O)C213 (some centres not stated) | 106 | 124 | inactive | inactive | inactive | 20.9 µM (active) | inactive | inactive
20 | COc1cccc2c1[C@]13CCN(CC4CC4)[C@H](C2)[C@]1(OC)CCC(=O)C3 | 99.3 | 111 | inactive | inactive | inactive | inactive | inactive | inactive
21 | O=S(=O)(F)Cc1ccccc1 | 76.9 | 97.3 | inactive | inactive | 0.0418 µM (active) |  |  | 
22 | C[C@@H]1[C@H](O)[C@@H](C)C=CC=CCCC=CC=CC=CC=C[C@H](O[C@H]2O[C@@H](C)[C@H](O)[C@@H](N)[C@@H]2O)CC2O[C@](O)(C[C@@H](O)[C@H](O)CC[C@@H](O)C[C@@H](O)C[C@@H](O)CC(=O)O[C@H]1C)C[C@H](O)[C@H]2C(=O)O | 152 | 124 | inactive | inactive | inactive | inactive | inactive | inactive

Row | Structure (SMILES) | cell viability, % of control (lower = more cytotoxic) [1] [%] | viability (% of control) [2] [%] | Potency [3] | Potency [4] | Potency [5] | Potency [6] | Potency [7] | Potency [8]
23 | COc1ccc2c(c1)[C@]13CCCCC1C(C2)N(C)CC3 (some centres not stated) | 61.8 | 93.4 | inactive | inactive | inactive | inactive | inactive | inactive
24 | Cc1[nH]nc2ccc(-c3cncc(OC[C@@H](N)Cc4c[nH]c5ccccc45)c3)cc12 | 1.9 | 1.66 | inactive | inactive | 0.209 µM (active) | 0.372 µM (active) | 2.09 µM (active) | 4.69 µM (active)
25 | C[C@]12Cc3cn[nH]c3C[C@@H]1CC[C@@H]1[C@H]2CC[C@@]2(C)[C@H]1CC[C@]2(C)O | 133 | 111 | inactive | inactive | 2.96 µM (active) | 2.96 µM (active) | 2.96 µM (active) | 3.32 µM (active)
26 | COc1ccc(C(=O)c2c(C)n(CCN3CCOCC3)c3cc(I)ccc23)cc1 | 4.27 | 5.23 | inactive | inactive |  |  |  | 
27 | COc1ccc(N(C(=O)Oc2c(C)cccc2C)c2ccnc(Nc3ccc(N4CCN(C)CC4)cc3)n2)c(OC)c1 | 137 | 13.7 | inactive | inactive | 1.87 µM (active) | 2.35 µM (active) | 2.64 µM (active) | 2.64 µM (active)
28 | Clc1ccccc1C(c1ccccc1)(c1ccccc1)n1cccn1 | 108 | 108 | inactive | inactive | 1.05 µM (active) | 1.05 µM (active) | 1.05 µM (active) | 0.935 µM (active)
29 | CC1=C(O)C(=O)C=C2C1=CC=C1[C@@]2(C)CC[C@@]2(C)[C@@H]3C[C@](C)(C(=O)O)CC[C@]3(C)CC[C@]12C | 12.3 | 7.21 | inactive | inactive | 1.32 µM (active) | 1.18 µM (active) | 0.935 µM (active) | 0.833 µM (active)
30 | CC(=O)Nc1ccc(OC[C@](C)(O)C(=O)Nc2ccc([N+](=O)[O-])c(C(F)(F)F)c2)cc1 | 138 | 106 | inactive | inactive | inactive | inactive | inactive | inactive
31 | CC[C@@H](C(N)=O)N1CCCC1=O | 211 | 113 | inactive | inactive | inactive |  |  | 
32 | O=C(O)CNC(=O)c1c(O)c2ccccc2n(Cc2ccccc2)c1=O | 256 | 132 | inactive | inactive | 14.8 µM (active) |  | 16.6 µM (active) | 
33 | C=C[C@@H]1CN2CCC1C[C@@H]2[C@@H](O)c1ccnc2ccccc12 (some centres not stated) | 220 | 93.3 | inactive | inactive | 16.6 µM (active) | 18.7 µM (active) |  | 
34 | CN(C)NC(=O)CCC(=O)O | 121 | 96.3 | inactive | inactive | 26.4 µM (active) |  |  | 
35 | CCN1CCN(C(=O)Cc2ccc(Nc3ncc(F)c(Nc4ccc(C(=O)Nc5ccccc5Cl)cc4)n3)cc2)CC1 | 2.73 | 2.31 | inactive | inactive | 8.33 µM (active) | 5.9 µM (active) | 2.96 µM (active) | 4.18 µM (active)
36 | O=C(NCC1CCOCC1)c1cnc(Nc2ccc(Cl)cc2Cl)nc1C(F)(F)F | 7.01 | 7.59 | inactive | 8.33 µM (active) |  |  |  | 
37 | C[C@H]([C@H](O)CCC(C)(C)O)[C@H]1CC[C@@]2(O)C3=CC(=O)[C@@H]4C[C@@H](O)[C@@H](O)C[C@]4(C)[C@@H]3CC[C@]12C | 127 | 110 | inactive | inactive | inactive |  | inactive | inactive
38 | CC(N[C@H]1C[C@H]1c1ccccc1)c1ccc2c(c1)OCCO2 (some centres not stated) | 154 | 96.1 | inactive | inactive |  |  | inactive | 
39 | c1ccc(CCCN2CCN(CCOC(c3ccccc3)c3ccccc3)CC2)cc1 | 8.38 | 5.14 | inactive | inactive |  | 16.6 µM (active) |  | 20.9 µM (active)
40 | Oc1ccc2c3c1O[C@H]1c4[nH]c5c(c4C[C@@]4(O)[C@@H](C2)N(CC2CC2)CC[C@]314)C[C@@]1(O)[C@H]2Cc3ccc(O)c4c3[C@@]1(CCN2CC1CC1)[C@H]5O4 | 143 | 119 | inactive | inactive |  |  | inactive | inactive
41 | NC1CC1c1ccccc1 (configuration not stated) | 70.9 | 95.2 | inactive | inactive |  | inactive | inactive | inactive
42 | C[C@]12COC(=O)C[C@@H]1CC[C@@H]1[C@H]2CC[C@@]2(C)[C@H]1CC[C@]2(C)O | 122 | 111 | inactive | inactive |  |  | inactive | inactive
43 | CC(=CCCC1=CCC(C2=CC(=O)OC2O)OC1O)CCC1=C(C)CCCC1(C)C (configuration not stated) | 124 | 103 | inactive | inactive | 18.7 µM (active) |  |  | 20.9 µM (active)
